# From PubChem BioAssay
# FLuc counter = inhibits or activates purified firefly luciferase, miR-21 counter-screen | P08659 | purified FLuc, Km substrates, luminescence inhibition | Potency, µM (doses to about 57.5 µM), for inactives: top-dose activity change, negative = inhibition, usual class: inhibitors | hit rate 6.9% among 360,000;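 also: plate controls were vehicle for no effect and reference inhibitor for full effect; nearly all actives have a fitted effect of over 55% in size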
# Target sequence (P08659 whole entry, looked up): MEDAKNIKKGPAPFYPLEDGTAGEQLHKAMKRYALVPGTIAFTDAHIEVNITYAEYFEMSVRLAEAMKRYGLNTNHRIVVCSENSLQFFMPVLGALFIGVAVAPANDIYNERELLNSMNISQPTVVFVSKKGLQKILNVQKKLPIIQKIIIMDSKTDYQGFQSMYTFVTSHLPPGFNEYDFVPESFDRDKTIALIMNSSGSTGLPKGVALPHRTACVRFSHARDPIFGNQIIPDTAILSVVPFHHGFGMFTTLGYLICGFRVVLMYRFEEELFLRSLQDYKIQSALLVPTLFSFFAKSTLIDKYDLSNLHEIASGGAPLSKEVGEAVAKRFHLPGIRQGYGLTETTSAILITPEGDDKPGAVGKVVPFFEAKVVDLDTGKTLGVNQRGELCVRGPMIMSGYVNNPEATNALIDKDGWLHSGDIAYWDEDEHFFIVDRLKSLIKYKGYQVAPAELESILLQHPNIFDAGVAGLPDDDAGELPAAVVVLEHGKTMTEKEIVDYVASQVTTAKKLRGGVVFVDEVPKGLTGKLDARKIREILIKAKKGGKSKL
#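 Purified P. pyralis luciferase (10nM final) with 10uM D-luciferin and 10uM ATP (Km levels) in 50mM Tris acetate pH 7.5, 10mM Mg acetate, 0.01% Tween-20, 0.05% BSA; qHTS 6-point titration, ~60 µM downward; luminescence read.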
# NPC1 promoter act = NPC1 promoter activation | Huh7 NPC1 promoter luciferase reporter, 24 h | Potency, µM (highest dose often 9.22 µM), inactives show top-dose activation, usual class: activators | hit rate 2.4% among 320,000; also: % of control where 0% means no effect; nearly all actives have a fitted effect of over 60% in size
#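 Stable NPC1-promoter luciferase Huh7 line; cpd (DMSO) 24 h, 37 °C, 5% CO2; Amplite luciferase reagent 10 min RT; luminescence readout. qHTS format.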
# SMN2 splice enh = increases expression of the SMN2 splice variant. hit rate 2.8% among 210,000. HEK293 SMN2-luciferase splicing reporter, luminescence, 30-36 h. Potency, µM (series often up to 46.1 µM), for the others: at the highest dose activity change, positive = activation, most hits filed as activators; also: % of control where 0% means no effect; nearly all actives have a fitted effect of over 55% in size
#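 HEK293 cells carry an SMN2 […]–luciferase reporter in which exon 7 inclusion puts luciferase in frame. Cells were plated 10-12 h before compound addition, then incubated 30-36 h at 37C. ONE-Glo luminescence was read; sodium butyrate at 4.5 mM final served as control.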
# ELG1 genotox = induces genotoxicity in HEK293T cells with luciferase-tagged ELG1 | Potency, µM (titrated, usually from 46 µM), for inactives: top-dose activity change, positive = activation, actives largely listed as activators | hit rate 1.3% among 330,000 | AID 504466 | HEK293T ELG1-luciferase reporter, luminescence, 16 h; also: % of control where 0% means no effect; nearly all actives have a fitted effect of over 60% in size
#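 Step 1: seed 2,000 HEK293T ELG1-luciferase cells per well. Step 2: add compound or DMSO, incubate 16 hr at 37 °C. Step 3: ONE-Glo, 30 min at room temperature, read luminescence.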
# ELG1 DNA repair = inhibitors of ELG1-dependent DNA repair in HEK293T cells; hit rate 2.3% among 330,000; AID 504467; HEK293T ELG1-luciferase reporter, luminescence, 16 h; DNA damage induced by 5-fluorouridine; Potency, µM (doses to about 46.1 µM), inactives show at the top dose activity change, negative = inhibition, hits mostly inhibitors; also: % is scaled to controls: 0 for no effect and ±100 for the full control effect; nearly all actives have a fitted effect of over 55% in size
#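 Luminescence from the luciferase reporter, measured 30 min after ONE-Glo reagent at room temperature, was the read-out. Beforehand, 2,000 cells per well were exposed for 16 hr at 37 °C to 5-fluorouridine together with compound or vehicle.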
# Rab9 promoter act = activators of Rab9 promoter | Potency, µM (top dose mostly 9.22 µM), for the others: top-dose activation, negative = inhibition, actives largely listed as activators | hit rate 2.8% among 320,000 | Huh7 Rab9 promoter-luciferase reporter, luminescence, 24 h | AID 485297; also: % of control where 0% means no effect; nearly all actives have a fitted effect of over 60% in size
#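 Luciferase signal after 10 min detection reagent at ambient indicates Rab9 promoter upregulation; stably transfected Huh7 cells were treated 24 h with compound in DMSO at 37 °C, 5% CO2.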
# * marks the source's active call; other numbers are inactive results; ? = inconclusive; · = no result given; [ ] = remark or other dose. An excerpt weighted towards active compounds, which were near 9.3% of everything screened. Calls follow the shape of the dose curve; as a rule, active = well fitted curve in the direction sought with a large enough effect; inconclusive = small, poorly fitted or top-dose-only effect, or another doubt; inactive = no such curve, though single readings can be large; an effect the other way counts as inactive or inconclusive. Potency is read from the fitted curve at half-maximal effect.
SMILES,FLuc counter,NPC1 promoter act,SMN2 splice enh,ELG1 genotox,ELG1 DNA repair,Rab9 promoter act
Cc1ccc(-c2nnc(SCC(=O)N/N=C/c3ccc(C)s3)n2-c2ccccc2)cc1,2.2%,-3.3%,4.4%,-4.6%,23.1µM*,6.9%
COc1ccc(CN(CC2CCCO2)C(=O)CN2C(=O)COc3ccccc32)cc1OC (stereo unspecified),-10.5%,-3.9%,-6.1%,-10.3%,11.6µM*,8.6%
CCc1ccc(NC(=O)c2c(C(=O)Nc3ccccc3)sc3nc(C)cc(=O)n23)cc1,-6.1%,-5.3%,-14.4%,3.9%,1.9%,4.2%
O=C(CSc1ncc(S(=O)(=O)c2ccc(Cl)cc2)c(=O)[nH]1)Nc1cccc(C(F)(F)F)c1,?,·,5.2%,·,·,·
CN(C)S(=O)(=O)c1cc(NC(=O)COC(=O)/C=C/c2ccco2)ccc1Cl,?,-1.0%,·,4.0%,17.1%,-1.6%
COc1cc(OC)c(NC(=O)c2cccc(F)c2)cc1Cl,-15.1%,0.8%,9.1%,-3.6%,20.7%,1.5%
O=C(NCCn1cc(SCc2ccccc2)c2ccccc21)c1ccccc1F,?,0.7%,-47.8%,-1.3%,13µM*,-1.8%
NNC(=O)C(=O)/C=C1\NC2(CCCC2)Cc2ccccc21,1.4%,-0.7%,·,-1.7%,?,-0.9%
O=C(c1cc2nc(-c3ccc(F)cc3)cc(C(F)(F)F)n2n1)N1CCCCC1c1cccnc1 (stereo unspecified),?,-39.6%,-48.1%,-6.2%,8.2µM*,-31.3%
O=C(CCN1C(=O)/C(=C/c2ccc(Cl)cc2)SC1=S)Nc1ccc(C(=O)O)cc1,10.7µM*,-4.8%,·,-0.1%,-14.2%,0.3%
O=C(NCCc1ccc(F)cc1)Nc1ccc2c(c1)OCO2,?,?,·,13.5%,?,2.82µM*
O=C(O)c1cccc(N/N=C/c2cccnc2)c1,2.39µM*,?,8.91µM*,0.1%,?,0.316µM*
CC(=O)Oc1ccc(C(=O)Nc2ccccc2C(=O)Nc2ccc(C(=O)O)cc2)cc1,2.39µM*,4.1%,·,-0.6%,2.6%,0.7%
COc1ccc(C(=O)COc2cccc(NC(=O)c3ccco3)c2)cc1,15.1µM*,-1.8%,-9.8%,-6.9%,?,-1.0%
COc1ccc2c(CC(=O)Nc3ccc(OC)c(NS(=O)(=O)c4ccc(F)cc4)c3)coc2c1,-6.3%,0.1%,4.2%,-4.9%,?,1.1%
CN(Cc1nc(C(c2ccccc2)c2ccccc2)no1)CC1COCCO1 (stereo unspecified),15.1µM*,?,·,?,?,?
COc1ccc(Nc2nnc(SCC(=O)c3cc(C)n(CC4CCCO4)c3C)s2)cc1 (stereo unspecified),3.79µM*,8.8%,-26.8%,2.3%,?,8.6%
O=C(N[C@H](C(=O)O)c1ccccc1)C1CCC(Cn2cnc3ccccc3c2=O)CC1 (stereo partly specified),2.8%,3.6%,·,0.1%,11.3%,-4.6%
CCOC(=O)c1ccc(S(=O)(=O)N2CCN(C(=O)CSc3nc4ccccc4o3)CC2)cc1,-1.7%,-1.2%,-11.4%,0.8%,?,-7.1%
O=C(Nc1cccc(Cl)c1)C1C2CCC3C(CCC21)C3(Cl)Cl (stereo unspecified),-19.0%,1.4%,-36.8%,-8.6%,25.9µM*,-4.6%
COC(=O)[C@@]1(Cc2ccc(OC)cc2)[C@H]2c3cc(C(=O)N(C)C)n(Cc4ccc(Cl)c(C(F)(F)F)c4)c3C[C@H]2CN1C(=O)c1ccccc1,·,·,-35.2%,·,·,·
O=c1[nH]c(Cc2ccccc2Cl)nc2ccccc12,-2.8%,0.2%,0.8%,2.1%,-3.0%,-0.7%
CCOC(=O)c1c(C)oc2c1c(C(c1ccccc1)N1CCOCC1)c(O)c1ccccc12 (stereo unspecified),?,12.7%,?,?,?,-0.9%
O=C(Nc1cccc2cccnc12)c1cccc2ccccc12,?,-0.6%,-23.0%,13.4%,?,-5.9%
Cc1occc1C(=O)Nc1cccc2ccccc12,2.69µM*,2µM*,3.16µM*,5.8µM*,?,1.58µM*
COCCNC(=O)c1cc(-c2cccs2)on1,?,23.8%,16.8%,14.6µM*,?,3.16µM*
